Experimental data as given in PubChem BioAssay AID588689 (Southern Research Specialized Biocontainment Screening …, 2011).
Screen size: about 340,000 compounds; about 1,000 (0.29%) were called active. Not all results are given here. Entries with a potency or affinity are not part of this list. Values without a mark were called inactive. No stated cut-off is given here; in the data, inconclusive means inhibition above about 29% without an active follow-up result; inactive means below that.

What follows are molecules tested against Genome polyprotein (Dengue virus type 2 (strain 16681-PDK53)) (UniProt P29991) (assay: Dengue-2 NS5 methyltransferase inhibitors, primary screen, biochemical, confirmation dose response (AID 588689)). Conditions: Dengue-2 NS5 methyltransferase capping enzyme assay, at 25 µM, hits give high values.
Chain of Genome polyprotein (Dengue virus type 2 (strain 16681-PDK53)) (P29991 whole entry, looked up): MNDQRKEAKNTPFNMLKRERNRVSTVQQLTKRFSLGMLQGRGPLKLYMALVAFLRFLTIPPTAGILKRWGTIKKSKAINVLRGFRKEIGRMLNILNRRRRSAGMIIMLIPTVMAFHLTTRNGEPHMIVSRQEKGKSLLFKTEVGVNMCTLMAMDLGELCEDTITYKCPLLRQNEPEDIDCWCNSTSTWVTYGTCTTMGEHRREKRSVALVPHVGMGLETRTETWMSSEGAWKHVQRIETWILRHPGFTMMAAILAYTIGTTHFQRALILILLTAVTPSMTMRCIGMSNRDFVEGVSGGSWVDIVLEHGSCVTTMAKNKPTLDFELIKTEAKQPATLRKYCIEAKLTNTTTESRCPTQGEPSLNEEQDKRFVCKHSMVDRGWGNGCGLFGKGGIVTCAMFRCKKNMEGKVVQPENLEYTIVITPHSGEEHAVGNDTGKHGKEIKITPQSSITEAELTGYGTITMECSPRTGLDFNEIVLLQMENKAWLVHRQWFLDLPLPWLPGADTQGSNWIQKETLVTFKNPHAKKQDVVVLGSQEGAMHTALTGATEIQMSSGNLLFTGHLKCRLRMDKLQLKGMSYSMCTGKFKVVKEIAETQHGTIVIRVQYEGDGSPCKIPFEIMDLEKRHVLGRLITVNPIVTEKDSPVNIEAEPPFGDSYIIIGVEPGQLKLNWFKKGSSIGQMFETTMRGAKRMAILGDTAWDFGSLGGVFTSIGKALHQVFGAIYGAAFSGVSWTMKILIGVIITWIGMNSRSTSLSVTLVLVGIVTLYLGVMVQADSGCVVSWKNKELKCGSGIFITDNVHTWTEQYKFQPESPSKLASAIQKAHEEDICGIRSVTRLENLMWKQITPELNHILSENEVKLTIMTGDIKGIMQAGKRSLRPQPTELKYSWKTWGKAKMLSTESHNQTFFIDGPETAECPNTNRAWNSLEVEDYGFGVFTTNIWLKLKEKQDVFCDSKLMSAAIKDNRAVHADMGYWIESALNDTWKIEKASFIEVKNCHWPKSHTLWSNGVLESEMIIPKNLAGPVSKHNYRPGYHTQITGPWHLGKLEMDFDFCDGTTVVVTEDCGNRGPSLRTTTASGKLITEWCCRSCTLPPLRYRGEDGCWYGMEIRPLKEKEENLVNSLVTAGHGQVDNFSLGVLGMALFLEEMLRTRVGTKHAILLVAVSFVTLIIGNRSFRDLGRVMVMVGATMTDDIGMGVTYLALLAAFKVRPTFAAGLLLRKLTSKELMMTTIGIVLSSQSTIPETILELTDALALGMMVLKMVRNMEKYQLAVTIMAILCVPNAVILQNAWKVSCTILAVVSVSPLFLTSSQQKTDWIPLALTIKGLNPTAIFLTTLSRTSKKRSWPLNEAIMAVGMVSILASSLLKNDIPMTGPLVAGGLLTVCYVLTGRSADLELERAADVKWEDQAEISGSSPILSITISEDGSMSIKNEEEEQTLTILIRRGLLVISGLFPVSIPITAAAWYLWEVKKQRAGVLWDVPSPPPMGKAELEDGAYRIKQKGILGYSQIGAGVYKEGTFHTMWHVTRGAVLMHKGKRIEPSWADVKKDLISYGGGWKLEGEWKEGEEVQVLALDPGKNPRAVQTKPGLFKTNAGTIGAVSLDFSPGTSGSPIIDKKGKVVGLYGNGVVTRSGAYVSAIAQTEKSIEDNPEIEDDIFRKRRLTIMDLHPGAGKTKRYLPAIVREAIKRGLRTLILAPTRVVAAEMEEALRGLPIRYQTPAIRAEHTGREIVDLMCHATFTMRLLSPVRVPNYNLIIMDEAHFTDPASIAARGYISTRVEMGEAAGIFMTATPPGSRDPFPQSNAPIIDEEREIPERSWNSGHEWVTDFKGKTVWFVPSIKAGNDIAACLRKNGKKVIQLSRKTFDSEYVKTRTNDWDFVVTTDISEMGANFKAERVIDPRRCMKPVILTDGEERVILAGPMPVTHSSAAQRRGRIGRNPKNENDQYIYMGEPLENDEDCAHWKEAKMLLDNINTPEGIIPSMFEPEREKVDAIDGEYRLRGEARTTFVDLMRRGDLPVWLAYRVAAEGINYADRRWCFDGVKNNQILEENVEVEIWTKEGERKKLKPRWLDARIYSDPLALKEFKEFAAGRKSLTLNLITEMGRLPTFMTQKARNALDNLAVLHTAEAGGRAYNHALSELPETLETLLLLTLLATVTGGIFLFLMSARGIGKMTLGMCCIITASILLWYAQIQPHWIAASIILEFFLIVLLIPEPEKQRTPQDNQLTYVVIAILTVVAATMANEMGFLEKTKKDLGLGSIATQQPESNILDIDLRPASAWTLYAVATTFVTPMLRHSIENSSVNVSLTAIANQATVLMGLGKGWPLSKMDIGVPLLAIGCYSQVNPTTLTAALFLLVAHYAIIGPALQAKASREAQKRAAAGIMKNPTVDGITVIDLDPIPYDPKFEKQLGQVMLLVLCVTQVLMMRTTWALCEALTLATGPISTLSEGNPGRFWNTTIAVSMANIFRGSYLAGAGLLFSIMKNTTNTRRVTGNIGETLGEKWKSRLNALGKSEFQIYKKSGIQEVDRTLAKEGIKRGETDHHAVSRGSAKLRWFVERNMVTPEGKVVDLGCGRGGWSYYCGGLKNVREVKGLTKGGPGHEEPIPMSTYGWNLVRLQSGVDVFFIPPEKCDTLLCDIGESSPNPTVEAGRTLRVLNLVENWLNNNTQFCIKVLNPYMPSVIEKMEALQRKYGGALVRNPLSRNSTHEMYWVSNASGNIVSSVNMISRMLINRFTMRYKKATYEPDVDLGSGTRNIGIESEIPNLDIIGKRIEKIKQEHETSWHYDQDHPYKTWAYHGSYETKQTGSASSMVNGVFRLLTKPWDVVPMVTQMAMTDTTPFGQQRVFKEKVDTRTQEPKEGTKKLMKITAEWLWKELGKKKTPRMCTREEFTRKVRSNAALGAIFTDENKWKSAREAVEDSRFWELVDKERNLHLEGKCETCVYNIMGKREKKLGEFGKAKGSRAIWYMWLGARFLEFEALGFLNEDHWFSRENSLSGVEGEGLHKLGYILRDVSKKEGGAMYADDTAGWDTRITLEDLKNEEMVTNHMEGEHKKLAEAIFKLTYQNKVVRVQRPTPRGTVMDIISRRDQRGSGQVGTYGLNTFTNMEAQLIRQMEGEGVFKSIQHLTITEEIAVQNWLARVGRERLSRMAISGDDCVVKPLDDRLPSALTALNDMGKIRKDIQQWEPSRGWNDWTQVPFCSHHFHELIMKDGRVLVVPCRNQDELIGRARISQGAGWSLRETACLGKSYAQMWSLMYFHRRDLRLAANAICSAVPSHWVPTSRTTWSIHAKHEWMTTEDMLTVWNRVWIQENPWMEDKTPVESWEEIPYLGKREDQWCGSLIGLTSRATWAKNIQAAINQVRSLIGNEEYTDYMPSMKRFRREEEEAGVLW
Work on OCC(CO)(CO)n1cnnn1 yielded an inhibition of -8.59%.
With Cc1ccnc(N/C=C(/NC(=O)c2ccccc2)C(=O)N/N=C\c2ccc(Cl)cc2)n1 the inhibition was -3.09%.
Work on O=C(COC(=O)c1ccc2c(c1)S(=O)(=O)N=C1CCCCCN12)NCc1cccs1 yielded an inhibition of -3.45%.
For CCOC(=O)C1CCCN(S(=O)(=O)c2cc(OCC(N)=O)c(C)cc2Cl)C1 (centres undefined), the inhibition was -5.68%.
For CC(C)c1ccc(S(=O)(=O)c2nnn3c2nc(N2CCCCC2)c2ccccc23)cc1, the inhibition was 1.47%.
CC(C)c1ccc(S(=O)(=O)c2nnn3c2nc(NCC2CCCO2)c2ccccc23)cc1 (centres undefined) was tested, and the inhibition was 0%.
In the case of O=C(/C=C/c1ccco1)Nc1ccc2c(c1)OCCO2, the inhibition is reported as -4.48%.
COC(=O)c1c(-c2ccc(C)cc2)csc1NC(=O)C1CC=CCC1C(=O)O (centres undefined) gave an inhibition of 0%.
CCOC(=O)c1c(-c2ccc(F)cc2)csc1NC(=O)C1CC=CCC1C(=O)O (centres undefined) showed an inhibition of 9.56%.
CCOC(=O)c1c(-c2ccc(C)cc2)csc1NC(=O)C1CC=CCC1C(=O)O (centres undefined) showed an inhibition of 14.8%.
For COC(=O)c1c(-c2ccccc2)csc1NC(=O)C1CC=CCC1C(=O)O (centres undefined), the inhibition was -4.1%.
O=C(NC(=S)Nc1ccccc1Br)C1CC1 showed an inhibition of 7.22%.
With Cc1nc2cc(N3CCCCC3)c(NC(=O)c3cccnc3)cc2c(=O)n1Cc1ccccc1 the inhibition was -0.81%.
For Nn1c(SCC(=O)Nc2ccc(F)c(F)c2)nnc1C1CCCCC1, the inhibition was -4.85%.
Work on COC(=O)CSc1nnc(-c2ccc(S(=O)(=O)N3CCCC3)cc2)o1 yielded an inhibition of -3.25%.
With Nc1nc2c(nc(SCc3ccccc3Br)n2[C@@H]2O[C@H](CO)[C@@H](O)[C@H]2O)c(=O)[nH]1 the inhibition was -5.87%.
Molecule CCOc1ccc(NC(=S)N(CCc2c(C)[nH]c3ccc(C)cc23)Cc2ccncc2)cc1 has an inhibition of -0.7%.
O=C(CSc1nnc(-c2ccc(Cl)cc2)n1-c1ccccc1)N/N=C/c1ccccc1C(=O)O was tested, and the inhibition was -3.12%.
For COc1ccc([C@H]2N[C@]3(CCCN(Cc4ccc(Cl)cc4)C3=O)[C@H]3C(=O)N(Cc4ccccc4)C(=O)[C@@H]23)cc1, the inhibition was -3.98%.
Molecule CCOC(=O)c1c(NCc2ccc3c(c2)OCO3)c2ccccc2[nH]c1=O has an inhibition of -4.02%.
Work on O=S(=O)(Nc1nccs1)c1cc(Cl)ccc1Cl yielded an inhibition of -13.7%.
O=S(=O)(Nc1nc(-c2ccccc2)cs1)c1cc(Cl)ccc1Cl was tested, and the inhibition was 28.3%.
Molecule S=C(Nc1ccc(Nc2ccccc2)cc1)Nc1ccccn1 has an inhibition of -0.82%.
COc1ccc(-c2cc(=O)c3ccccc3n2C)cc1 was tested, and the inhibition was -9.65%.
